mHTT CaM bind – mutant huntingtin-calmodulin interaction inhibitors – biochemical, AlphaScreen, primary screen. AlphaScreen His-mHTT/GST-CaM binding, luminescence. inhibition, % at 15 µM. 190,000 tested, 3.6% active;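 further: 0% = both proteins with DMSO and 100% = one protein alone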
Pf apPOL inh – Pf-apPOL inhibitors, biochemical, fluorescence; inhibition, % at 10 µM; Plasmodium falciparum apicoplast DNA polymerase (apPOL); 210,000 tested, 0.25% active; AID 1794808, 2022; Recombinant Pf-apPOL, molecular beacon fluorescence, 1.5 h
Numbers without * were called inactive; x = no result given; ! = a repeat was not active. Only some compounds are listed: those with a hit (about 3.6% of all), similar ones and a draw of the others. No stated cut-off is given here; in the data, active means inhibition above about 50%; inactive means the rest.

SMILES | mHTT CaM bind | Pf apPOL inh
COc1ccc(C2CC(C(F)(F)F)n3nc(C(=O)Nc4cc(C)ccc4O)cc3N2)cc1 (stereo unspecified) | 12 | -14
O=CNC(c1ccccc1)c1cccc([N+](=O)[O-])c1 (stereo unspecified) | 0 | 0
COc1cc(C2=NOC(C(=O)Nc3ccccc3SC)C2)cc(OC)c1OC (stereo unspecified) | 13 | -3
COc1cc(OC)c(OC)cc1C=C1Oc2cc(OS(C)(=O)=O)ccc2C1=O | 2 | -9
COC(=O)c1cnc2nc(C)ccc2c1Nc1cc(Cl)ccc1C | 65* | 0
CCn1c(=O)c2c(ncn2Cc2ccc(F)c(F)c2)n(-c2cccc(F)c2)c1=O | 4 | 5
O=C(NCc1ccco1)C1CCCN(c2nc3ccccc3o2)C1 (stereo unspecified) | -7 | -7
COC(=O)c1n[nH]nc1[N+](=O)[O-] | -1 | x
COc1ccc(C=C2Oc3c(ccc(OCC(C)=O)c3C)C2=O)c(OC)c1 | 0 | -4
O=C(Nc1ccc(Nc2ccccc2)cc1)c1ccccc1F | 33 | -2
O=C(c1ccccc1CN1C(=O)C2CCCN2C(=O)c2ccccc21)N1CCOCC1 (stereo unspecified) | -9 | 1
CN(C)CCNC(=O)c1cn2cc(-c3ccc(F)c(Cl)c3)ccc2n1 | 93* | 11
OC(COc1ccccc1Br)CN1CCCCC1 (stereo unspecified) | -12 | -9
O=C(C[C@H]1C(=O)N(CCc2ccccc2)C[C@@H]1Cc1ccccc1)Nc1ccc(Br)cc1 | 30 | -2
Cc1cc(C(=O)N(CCN(C)C)c2nc3c(Cl)cccc3s2)no1 | -16 | 1
CCCc1ccc(OCC(=O)Nc2ccc(OC)cc2OC)cc1 | -24 | -7
COc1ccccc1C(=O)Nc1cccc(C)c1C | -12 | -6
O=C1C=C(c2ccc(Cl)cc2)C(=O)N1c1ccccc1Cl | 62* | -3
COc1ccc(/C=C2\SC(=N)N(c3nonc3N)C2=O)cc1 | -1 | -6
O=C(Nc1nc(C(=O)N2CCN(c3cccc(C(F)(F)F)c3)CC2)co1)C1CC1 | 16 | -4
COCCCNC(=O)C1CCN(C(=O)c2cccnc2-c2ccccc2C)CC1 | -6 | -6
COc1ccc(CCN2CC(C(=O)NC3CCCCC3C)CC2=O)cc1OC (stereo unspecified) | -1 | -15
COc1ccc(CCNC(=O)c2nn(-c3ccccc3OC)c(=O)c3ccccc23)cc1OC | 7 | -9
CCNC(=O)C1CCCc2c1[nH]c1ccc(Cl)cc21 (stereo unspecified) | 100*! | -4
COc1cc(C2Oc3c(OC)cccc3C3CC(c4ccco4)=NN32)cc(OC)c1OC (stereo unspecified) | 38 | -14
SMILES | mHTT CaM bind | Pf apPOL inh
O=C1NN(c2ccc(Cl)c(Cl)c2)C(=O)/C1=C/c1ccc(-c2ccc3c(c2)C(=O)OC3)o1 | 68* | 3
Cn1c(O)c(C=NCc2ccco2)c(=O)n(C)c1=S | -5 | x
CC(C)Oc1ccc(C(=O)Nc2c3c(nn2C(C)(C)C)CSC3)cc1 | 28 | 83*
Cc1cccc(-c2cc3n(n2)CCCN(C(=O)CCCc2ccccc2)C3)c1 | 56* | -9
COc1ccc(C(=O)Nc2nc3ccc(C)cc3s2)cc1[N+](=O)[O-] | 2 | -23
O=C1NC(=O)c2cc(N3Cc4ccccc4C3)ccc21 | 79* | -2
COc1ccccc1N1C(=O)C=C(c2ccc(Cl)cc2)C1=O | 20 | 0
COCCC(=O)N1CCCC2(C1)Nc1ccccc1NC2=NC1CCCC1 (stereo unspecified) | 7 | -4
COc1ccc(C2/C=C\CN(C(=O)OCc3ccccc3)CC(=O)N2Cc2ccc(F)cc2)cc1 (stereo unspecified) | 92* | -5
CC(C)NC(=O)N1CCCC(c2cccc(C(=O)NCc3ccc(C(F)(F)F)cc3)c2)C1 (stereo unspecified) | 6 | -1
COCCNC(=O)c1cnn2c(C)c(Cc3cc(C)ccc3C)c(C)nc12 | 31 | -9
O=C(Cn1nc(-c2ccccc2)ccc1=O)NCc1ccco1 | -5 | -14
COc1ccc(C2/C=C\CN(Cc3ccccc3)[C@@H](C)C(=O)N2Cc2ccc(F)cc2)cc1 (stereo partly specified) | 73* | 1
O=[N+]([O-])c1ccc(N2CCOCC2)nc1 | -5 | -2
Cc1cc(=O)oc(C)c1C(=O)NCCN1CCN(c2ccccc2)CC1 | 0 | -11
Cc1ccc(N2CCCN(Cc3ccccc3F)C2=O)c(NC(=O)C2CC2)c1 | -4 | -6
Cn1ncc(N2CCC(C(=O)NC3CCc4ccccc43)CC2)cc1=O (stereo unspecified) | 5 | -6
CC(CCc1ccc(O)cc1)Nc1ccccc1F (stereo unspecified) | 1 | 1
CC(C)C[C@@H](COCc1ccc(C(F)(F)F)cc1)N1CCN(C(=O)c2ccc(C(F)(F)F)cc2)CCC1=O | 93* | -4
CC(=O)Nc1ccc2c(c1)C1C=CCC1C(c1ccc(Br)cc1)N2 (stereo unspecified) | 86* | 73*
COc1ccc(NC(=O)C2CCN(c3cc(N4CCCC4)ncn3)CC2)cc1Cl | 54* | -6
O=C(O)c1cccc2c1NC(c1cccc(Br)c1)C1CC=CC21 (stereo unspecified) | 92* | 3
COC[C@@H]1CCCN1c1ccc2c(c1)O[C@@H](COCc1ccccc1)CN([C@H](C)c1ccccc1)S2(=O)=O | 1 | -7
Cc1sc2ccn(Cc3ccc(F)cc3)c(=O)c2c1C(=O)N1CCC(C)CC1 | 80* | -5
Cc1ccc(C=C2Oc3cc(OC(=O)C(C)C)ccc3C2=O)cc1 | 4 | -8
SMILES | mHTT CaM bind | Pf apPOL inh
COCC(=O)Nc1nn(C)c2c1CC(C)C(=O)N2 (stereo unspecified) | -14 | -1
COc1ccc(OC)c(NC(=O)c2sc3nc(C)nc(N4CCCCC4C)c3c2C)c1 (stereo unspecified) | 2 | -3
Clc1ccc(CN2CCc3nc(N4CCN(c5ccccc5)CC4)ncc3C2)cc1 | 41 | 3
Cc1cc(N2CCN(C)CC2)nc2ccc(NC(=O)/C=C/c3ccc4c(c3)OCO4)cc12 | 51* | -3
COc1ccc(NC(=O)N2CCCC2c2ccccc2Cl)c(OC)c1 (stereo unspecified) | 2 | -5
Cn1ncc([N+](=O)[O-])c1C(=O)NNC(=S)NC1CCCC1 | -2 | x
COc1cc(C)c(C)cc1S(=O)(=O)n1nnc2ccccc21 | 88* | -2
Cc1cccc(N2CCN(C(=O)c3c(C)sc4ccn(C)c(=O)c34)CC2)c1 | 36 | 2
COc1ccc(C)cc1NC(=O)C1CCCN(c2cnn(C)c(=O)c2)C1 (stereo unspecified) | 53* | -8
Cc1ccc(-c2noc(C3CCCN3S(=O)(=O)c3ccc4c(c3)CCC4)n2)cc1 (stereo unspecified) | -22 | 1
CN(CC(=O)N1N=C(c2cccs2)CC1c1ccccc1Cl)C(=O)C1CCC1 (stereo unspecified) | 26 | 3
CSc1nnc2c(n1)OC(c1cc3c(cc1[N+](=O)[O-])OCO3)N(C(C)=O)c1ccccc1-2 (stereo unspecified) | 10 | 1
COc1ccccc1CNc1nc(-c2ccccc2F)nc2ccccc12 | -8 | -3
CC1=NN(c2ccccc2)C(=O)/C1=C/c1ccc(Br)s1 | 46 | 2
CC(C)C(=O)N1CCc2ccc(NC(=O)c3ccccc3C(F)(F)F)cc2C1 | 14 | 88*
Cc1ccc(-n2cc(C(=O)N3CCN(c4ccccc4)CC3)c3ccccc3c2=O)cc1C | 74* | -1
O=C(CC1(O)C(=O)N(Cc2ccc(Cl)cc2)c2ccccc21)c1ccc([N+](=O)[O-])cc1 (stereo unspecified) | 86* | -9
